PME-1 inh = blocks human protein phosphatase methylesterase 1; Q9Y570; recombinant PME-1, FP-Rh probe fluorescence polarization; inhibition, % at 5.9 µM; hit rate 0.53% among 320,000; AID 2130;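 active means inhibition above the campaign mean of all compounds plus 3 SD, cut at about 26% in these data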;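 further: competitive labeling of PME-1 active site by serine hydrolase directed probe; 0% = PME-1 with DMSO and 100% = wells lacking PME-1 enzyme; inhibitors block probe labeling so polarization falls and inhibition rises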
pPAFAH inh = inhibitors of human plasma PAF acetylhydrolase (pPAFAH). recombinant pPAFAH, FP-rhodamine probe fluorescence polarization. inhibition, % at 3.39 µM. hit rate 1.5% among 330,000. AID 463082;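 active means inhibition above the mean inhibition across the screen plus 3 SD, cut at about 25% in these data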;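 further: inhibitors block binding of the rhodamine activity-based probe so polarization drops; 0% = enzyme with DMSO and 100% = wells lacking pPAFAH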
Target sequence (Q13093 whole entry, looked up): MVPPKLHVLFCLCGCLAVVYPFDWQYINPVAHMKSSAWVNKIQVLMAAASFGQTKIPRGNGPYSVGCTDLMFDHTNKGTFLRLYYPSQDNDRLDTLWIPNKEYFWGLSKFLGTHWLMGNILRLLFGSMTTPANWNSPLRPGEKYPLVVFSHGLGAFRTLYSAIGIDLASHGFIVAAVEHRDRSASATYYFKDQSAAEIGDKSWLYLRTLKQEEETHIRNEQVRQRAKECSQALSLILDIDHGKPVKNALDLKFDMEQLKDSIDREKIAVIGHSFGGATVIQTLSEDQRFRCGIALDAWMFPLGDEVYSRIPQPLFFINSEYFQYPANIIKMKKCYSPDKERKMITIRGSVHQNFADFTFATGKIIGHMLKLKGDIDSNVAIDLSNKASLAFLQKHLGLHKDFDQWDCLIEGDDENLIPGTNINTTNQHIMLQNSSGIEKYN
PAFAH1B3 FP inh = inhibitors of human PAFAH1B3; Q15102; recombinant PAFAH1B3, FP-rhodamine probe, fluorescence polarization; inhibition, % at 3.39 µM; hit rate 0.28% among 340,000;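 active means inhibition above the screen-wide average of all tested compounds plus 3 SD, cut at about 25% in these data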;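 further: 0% = enzyme with DMSO only and 100% = wells lacking PAFAH1B3 protein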
Fam108B counter = counter-screen for RBBP9 inhibitors: inhibitors of mouse Fam108B; recombinant Fam108B, FP-Rh probe fluorescence polarization; AID 1947; inhibition, % at 9.51 µM; hit rate 0.33% among 300,000;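 active means inhibition above the screen mean inhibition plus 3 SD, computed separately per campaign, cut at about 18% in these data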;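 further: inhibitors lower polarization as less probe binds the enzyme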
PAFAH1B2 inh = blocks human PAF acetylhydrolase 1b catalytic subunit 2; P68402; recombinant PAFAH1B2, FP-rhodamine activity probe, fluorescence polarization; inhibition, % at 3.39 µM; hit rate 1.2% among 340,000; AID 492953;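 active means inhibition above the mean of all tested compounds plus 3 SD, cut at about 24% in these data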;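 further: 0% = enzyme with DMSO and 100% = wells lacking PAFAH1B2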
Target sequence (P68402 whole entry, looked up): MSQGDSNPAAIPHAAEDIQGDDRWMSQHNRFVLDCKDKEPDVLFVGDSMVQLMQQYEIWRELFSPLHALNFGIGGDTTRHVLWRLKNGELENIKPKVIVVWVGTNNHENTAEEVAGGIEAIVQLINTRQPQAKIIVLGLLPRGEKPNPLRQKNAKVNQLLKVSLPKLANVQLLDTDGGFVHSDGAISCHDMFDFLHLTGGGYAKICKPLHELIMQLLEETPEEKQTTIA
PAFAH2 inh = inhibitors of human PAFAH2; inhibition, % at 3.39 µM; Q99487; hit rate 0.99% among 340,000; AID 492956; recombinant PAFAH2, FP-rhodamine activity probe, fluorescence polarization;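 active means inhibition above the mean over all tested compounds plus 3 SD, cut at about 30% in these data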;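 further: inhibitors block probe labeling of enzyme so polarization drops; 0% = enzyme with DMSO and 100% = wells lacking PAFAH2 protein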
PAFAH2 FP conf = confirmation of human PAFAH2 inhibitors | inhibition, % at 3.39 µM | hit rate 65% among 2,300 | shares compounds with PAFAH2 inh | recombinant PAFAH2, FP-rhodamine activity probe, fluorescence polarization;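 active means mean inhibition over three repeats above a set limit taken from the earlier primary screen, cut at about 30% in these data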;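 further: inhibitor blocks binding of rhodamine activity probe so polarization falls; 0% = enzyme with DMSO and 100% = wells lacking PAFAH2 protein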
Starred values were filed as active, the others as inactive. A selection: hits, their analogues and other compounds. The true share with any hit is near 2.9%.

`Cc1nc(NC(=O)COC(=O)c2ccc(CO)cc2)c(Cl)cc1Cl` gave pPAFAH inh -1, PAFAH1B3 FP inh 7, PAFAH1B2 inh -1, PAFAH2 inh 44* and PAFAH2 FP conf 23.
For COc1ccc(S(=O)(=O)NC2CC(=O)N(c3cccc(F)c3)C2)cc1OC (stereo unspecified) the results were PME-1 inh 9, pPAFAH inh 7, PAFAH1B3 FP inh 0, Fam108B counter 0, PAFAH1B2 inh 2 and PAFAH2 inh 3.
Cc1ccc2nc(-c3ccccc3C)oc(=O)c2c1 was read as PME-1 inh -3, pPAFAH inh 4, PAFAH1B3 FP inh 3, Fam108B counter -1, PAFAH1B2 inh -2, PAFAH2 inh 65* and PAFAH2 FP conf 45*.
O=C(NC1CCCN(C2Cc3ccccc3C2)C1)c1ccc(F)cc1Cl (stereo unspecified) was read as PME-1 inh 0, pPAFAH inh 2, PAFAH1B3 FP inh 1, Fam108B counter -3, PAFAH1B2 inh 2, PAFAH2 inh 42* and PAFAH2 FP conf 16.
COc1ccccc1CN1CC(C(=O)NCc2c(F)ccc(C)c2F)CCC1=O (stereo unspecified) was read as PME-1 inh -2, pPAFAH inh -6, PAFAH1B3 FP inh 2, Fam108B counter 3, PAFAH1B2 inh -1 and PAFAH2 inh 8.
COc1ccc(C(=O)OCC(=O)Nc2cc(C)c(C)cc2[N+](=O)[O-])cc1 was read as PME-1 inh -3, pPAFAH inh 4, PAFAH1B3 FP inh -2, Fam108B counter -4, PAFAH1B2 inh -1, PAFAH2 inh 39* and PAFAH2 FP conf 32*.
CC(=O)Nc1ccc(C=NNc2ccc([N+](=O)[O-])cn2)cc1 was read as PAFAH1B3 FP inh 1, PAFAH1B2 inh 4 and PAFAH2 inh 8.
`CSc1ccc(CCCCCCOC(=O)C(C)(C)C)cc1` gave PME-1 inh 2, pPAFAH inh -2, PAFAH1B3 FP inh 13, PAFAH1B2 inh -1 and PAFAH2 inh -2.
For CCCNC(=O)COC(=O)/C=C/c1cccc(F)c1 the results were PME-1 inh 0, pPAFAH inh 6, PAFAH1B3 FP inh 3, Fam108B counter 4, PAFAH1B2 inh 7, PAFAH2 inh 33* and PAFAH2 FP conf 20.
For O=S(=O)(CC(CN1CCCCC1)N1CCCCC1)c1ccc2ccccc2c1 (stereo unspecified) the results were PAFAH1B3 FP inh -2, PAFAH1B2 inh 4 and PAFAH2 inh 2.
`COC(=O)CCC(=O)OC1(C)C(=O)C2=CN(CCCCO)C(c3ccc(OC)cc3)=CC2=C(Br)C1=O` (stereo unspecified) gave PME-1 inh 6, pPAFAH inh 8 and Fam108B counter 4.
CC1=NN(C(N)=S)C(=O)C1N=Nc1c(C)cc(C)cc1C (stereo unspecified) was read as PME-1 inh -5, pPAFAH inh 2, PAFAH1B3 FP inh 2, Fam108B counter 2, PAFAH1B2 inh 1 and PAFAH2 inh 2.
N#CCC(=O)Nc1ccc(C(=O)OCC(=O)C23CC4CC(CC(C4)C2)C3)cc1 was read as PME-1 inh 18, pPAFAH inh 2, PAFAH1B3 FP inh -5, Fam108B counter -13, PAFAH1B2 inh 7, PAFAH2 inh 63* and PAFAH2 FP conf 62*.
Cc1ccc(-c2nc3ccccc3c(=O)o2)cc1 was read as PME-1 inh -6, pPAFAH inh -8, PAFAH1B3 FP inh 4, Fam108B counter -4, PAFAH1B2 inh -2, PAFAH2 inh 81* and PAFAH2 FP conf 73*.
For CN(C)S(=O)(=O)c1cccc(NC(=O)COC(=O)/C=C/c2ccco2)c1 the results were PME-1 inh -1, pPAFAH inh 3, PAFAH1B3 FP inh 2, Fam108B counter 1, PAFAH1B2 inh 3, PAFAH2 inh 55* and PAFAH2 FP conf 47*.
Cc1cccc(OCC(=O)Nc2nnc(S(=O)(=O)N3CCCCC3)s2)c1 was read as PME-1 inh -3, pPAFAH inh -1, PAFAH1B3 FP inh 4, Fam108B counter -8, PAFAH1B2 inh 5 and PAFAH2 inh 1.
CC(C)(C)S(=O)N1Cc2cc(CO)cc(-c3ccccc3)c2[C@@H]1CCO (stereo partly specified) was read as PAFAH1B3 FP inh 3, PAFAH1B2 inh 5 and PAFAH2 inh -5.
`CC(=O)N(C)c1ccc(N=Cc2cc3c(cc2[N+](=O)[O-])OCO3)cc1` gave PME-1 inh 0, pPAFAH inh 7, PAFAH1B3 FP inh 3, Fam108B counter 0, PAFAH1B2 inh 4 and PAFAH2 inh 6.
`O=C(CS(=O)(=O)Cc1ccccc1)Nc1ccc(Cl)cn1` gave PME-1 inh -6, pPAFAH inh 18, PAFAH1B3 FP inh 1, Fam108B counter -7, PAFAH1B2 inh 9, PAFAH2 inh 61* and PAFAH2 FP conf 40*.
For CCN(CC)S(=O)(=O)c1cccc(NC(=O)COC(=O)C2CC3C=CC2C3)c1 (stereo unspecified) the results were PME-1 inh 1, pPAFAH inh 20, PAFAH1B3 FP inh -3, Fam108B counter 11, PAFAH1B2 inh 3, PAFAH2 inh 38* and PAFAH2 FP conf 26.
For O=C(CSc1cccc(C(F)(F)F)c1)Nc1ccc(N2CCOCC2)cc1 the results were pPAFAH inh 8, PAFAH1B3 FP inh 3, PAFAH1B2 inh 7 and PAFAH2 inh 3.
O=C(NC(Cc1ccccc1)C(=O)N1CCN(S(=O)(=O)c2ccccc2)CC1)c1ccccc1 (stereo unspecified) was read as PME-1 inh 1, pPAFAH inh -6, PAFAH1B3 FP inh -7, Fam108B counter -1, PAFAH1B2 inh 8 and PAFAH2 inh 1.
For O=S(=O)(c1ccc(F)cc1)N1CCN=C1SCc1cccnc1 the results were PME-1 inh 7, pPAFAH inh -2, PAFAH1B3 FP inh 2, Fam108B counter -1, PAFAH1B2 inh 8 and PAFAH2 inh 6.
`COc1cc(SC)ccc1C(=O)OCC(=O)NCC(C)C` gave PME-1 inh 6, pPAFAH inh 13, PAFAH1B3 FP inh 13, Fam108B counter -2, PAFAH1B2 inh 2, PAFAH2 inh 45* and PAFAH2 FP conf 28.
Screening COc1ccc(C(=O)N[C@H]2CCCCNC2=O)cc1OC1CCN(C(C)C)CC1 returned PME-1 inh -2, pPAFAH inh 7, PAFAH1B3 FP inh 1, Fam108B counter 2, PAFAH1B2 inh 5 and PAFAH2 inh 3.

Source: PubChem BioAssay (The Scripps Research Institute Molecular Screening Center)
